Screening results deposited in PubChem BioAssay by National Center for Advancing Translational Sciences (NCATS).
An excerpt weighted towards active compounds, which were near 19% of everything screened.
TDP1 cell noCPT: qHTS for Inhibitors of human tyrosyl-DNA phosphodiesterase 1 (TDP1): qHTS in cells in absence of CPT; hit rate 15% among 420,000; Potency, µM (series often up to 46.2 µM), usual class: inhibitors; DT40 Tdp1-/- hTDP1 cells, no CPT, ATP luminescence, 48 h; AID 686978, 2013; note: nearly all actives have a fitted effect of over 55% in size
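Cells were dispensed at 400 per well, compounds added by pin tool, plates incubated ≥48 hr at 37 °C, then CellTiter-Glo added for 30 min at room temperature before luminescence reading. Line: DT40 Tdp1-/- complemented with hTDP1; camptothecin omitted.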
RORg inh: qHTS for inhibitors of ROR gamma transcriptional activity | Nuclear receptor ROR-gamma (Mus musculus), P51450 | Drosophila S2 Gal4-RORgamma UAS-luciferase reporter, 20 h | Potency, µM (series often up to 53.6 µM), most hits filed as inhibitors | hit rate 5.4% among 310,000 | AID 2551, 2010; note: nearly all actives have a fitted effect of over 60% in size
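Luciferase reporter read in Schneider cells carrying Gal4-RORγ (mouse) and UAS-Photinus luciferase; cells given compound 1 h before 700 uM copper sulfate induction, then incubated 20 h at ambient temperature.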
TDP1 cell CPT: qHTS for Inhibitors of human tyrosyl-DNA phosphodiesterase 1 (TDP1): qHTS in cells in presence of CPT; chicken DT40 Tdp1-/-;hTDP1 cells + 20 nM CPT, ATP luminescence, 48 h; Potency, µM (top dose mostly 46.2 µM), hits mostly inhibitors; hit rate 12% among 420,000; AID 686979, 2013; note: nearly all actives have a fitted effect of over 55% in size
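Chicken DT40 Tdp1-/- cells stably complemented with human TDP1 were seeded at 400 cells/well in medium containing 20 nM camptothecin, exposed to pin-transferred compounds, and grown at 37 °C for at least 48 hr. Viability was read as ATP luminescence.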
TDP1 inh: qHTS Assay for Inhibitors of Tyrosyl-DNA Phosphodiesterase (TDP1); Tyrosyl-DNA phosphodiesterase 1 (Homo sapiens), Q9NUW8; recombinant TDP1, AlphaScreen DNA substrate cleavage; Potency, µM (doses to about 130 µM), hits mostly inhibitors; hit rate 0.28% among 350,000; AID 485290, 2010; note: nearly all actives have a fitted effect of over 40% in size
Target sequence (Q9NUW8 whole entry, looked up): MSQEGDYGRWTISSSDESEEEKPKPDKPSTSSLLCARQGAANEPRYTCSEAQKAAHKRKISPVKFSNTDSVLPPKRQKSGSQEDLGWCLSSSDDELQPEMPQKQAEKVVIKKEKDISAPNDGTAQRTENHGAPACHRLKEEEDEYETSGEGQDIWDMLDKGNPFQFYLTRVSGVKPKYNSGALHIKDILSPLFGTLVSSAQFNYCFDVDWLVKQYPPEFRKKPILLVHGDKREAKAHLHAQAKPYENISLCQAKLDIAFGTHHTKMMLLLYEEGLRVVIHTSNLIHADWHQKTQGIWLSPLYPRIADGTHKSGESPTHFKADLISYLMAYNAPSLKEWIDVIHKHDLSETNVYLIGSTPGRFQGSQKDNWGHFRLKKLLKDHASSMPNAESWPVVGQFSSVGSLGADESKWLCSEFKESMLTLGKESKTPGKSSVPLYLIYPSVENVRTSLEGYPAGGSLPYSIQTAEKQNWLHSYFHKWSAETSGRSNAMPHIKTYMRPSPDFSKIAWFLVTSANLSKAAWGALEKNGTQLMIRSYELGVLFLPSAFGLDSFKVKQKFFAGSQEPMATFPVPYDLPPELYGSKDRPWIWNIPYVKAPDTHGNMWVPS
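E. coli-derived human Tdp1, 1 nM final. Cpd preinc 15 min RT; substrate 15 nM final, 5 min RT; AS bead mix 10 ug/ml final, 10 min RT. Signal loss = tyrosine-FITC cleavage. No-enzyme wells = max signal.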
Gal4-VP16 FLuc: VP16 counterscreen qHTS for inhibitors of ROR gamma transcriptional activity. Drosophila S2 Gal4-VP16 UAS-luciferase, luminescence, 20 h. Potency, µM (series often up to 53.6 µM), usual class: inhibitors. hit rate 3.5% among 310,000. AID 2546, 2010;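 note: Gal4-VP16 expression switched on by copper sulfate through the metallothionein promoter; nearly all actives have a fitted effect of over 50% in size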
Each line names hits and unclear results; the compound was inactive in the other large screens. Calls come from the whole dose curve; as a rule, active = well fitted curve in the direction sought with a large enough effect; inconclusive = small, poorly fitted or top-dose-only effect, or another doubt; inactive = no such curve, though single readings can be large; an effect the other way counts as inactive or inconclusive.

O=C(CN(C1CCCCC1)S(=O)(=O)c1ccc(F)cc1)NCc1ccncc1	none
O=S1(=O)N[C@H](c2ccccc2)C[C@H](c2ccc(C(F)(F)F)cc2)O1	TDP1 cell noCPT inconclusive, TDP1 cell CPT 15µM (no result: TDP1 inh)
COCCn1c(=O)c(C)nc2cnc(Nc3cccc(OC)c3)nc21	TDP1 cell CPT inconclusive (no result: TDP1 inh)
CCOc1ccc(C(=O)Nc2nnc(C3=COCCO3)o2)cc1	TDP1 cell noCPT inconclusive, RORg inh 2.5µM, TDP1 cell CPT inconclusive, Gal4-VP16 FLuc 1µM
COc1ccccc1NS(=O)(=O)c1cc(NC(=O)c2ccncc2)ccc1N1CCOCC1	TDP1 cell noCPT 11.6µM, TDP1 cell CPT 11.6µM
O=C(NCc1ccccc1)c1csc(-c2cccnc2)n1	TDP1 cell noCPT 5.8µM, TDP1 cell CPT inconclusive
C=CCn1c(C)cc(C(=O)CSc2nnc(NCc3ccccc3)s2)c1C	TDP1 cell noCPT 15µM, TDP1 cell CPT 9.2µM
COc1ccc(C(c2sc3nc(C)nn3c2O)N2CCN(Cc3ccccc3)CC2)cc1OC (stereo not given)	none
CC(C)n1nc(C(=O)NCc2ccc3c(c2)OCO3)c2ccccc2c1=O	TDP1 cell noCPT 21µM, TDP1 cell CPT 16µM
CCCOc1ccc(C(=O)NC(=S)Nc2nc3ccc(C)cc3s2)cc1	RORg inh inconclusive (no result: TDP1 cell noCPT, TDP1 cell CPT)
Cc1nc([N+](=O)[O-])c(Br)n1Cc1ccccc1	TDP1 cell noCPT 6.5µM, RORg inh inconclusive, TDP1 cell CPT 5.2µM, Gal4-VP16 FLuc inconclusive (no result: TDP1 inh)
Cc1cccc(-n2ccc(=O)c(C(=O)Nc3ccc(S(=O)(=O)N4CCOCC4)cc3)n2)c1	TDP1 cell noCPT 23.1µM, TDP1 cell CPT inconclusive
CCC(C)c1ccc(NC(=S)NCc2cccs2)cc1 (stereo not given)	TDP1 cell noCPT inconclusive, RORg inh 7.1µM, TDP1 cell CPT inconclusive, Gal4-VP16 FLuc 11µM
CC(C)CCN(CC(=O)NC(C)(C)C)C(=O)C(=O)Nc1ccc2c(c1)OCCO2	none
CC(C)C[C@H]1CNC(=S)N1CC1CCCN1C[C@H](CC(C)C)N1C[C@H](Cc2ccc(O)cc2)N(CC2CCCCC2)C1=S (stereo not given in full)	TDP1 cell noCPT 18.4µM, TDP1 cell CPT inconclusive (no result: RORg inh, TDP1 inh, Gal4-VP16 FLuc)
O=C(Nc1cccc(-c2cn3ccccc3n2)c1)c1cc2ccccc2oc1=O	TDP1 cell noCPT 3.7µM, RORg inh inconclusive, TDP1 cell CPT 2.1µM, Gal4-VP16 FLuc 8.9µM
CN(C(=O)c1ccc2c(=O)n3c(nc2c1)CCCCC3)c1cccc(Cl)c1	TDP1 cell noCPT 23µM, RORg inh inconclusive, TDP1 cell CPT 23µM
Cc1cc(=O)c2ccc(C(F)(F)F)cc2[nH]1	TDP1 cell noCPT inconclusive (no result: TDP1 inh)
CCOC(=O)C(=Cc1ccc2c(c1)OCO2)c1ccccc1	TDP1 cell noCPT inconclusive (no result: RORg inh, TDP1 inh, Gal4-VP16 FLuc)
CCCNC(=O)c1cc(C2CCCCN2C(=O)c2cccs2)on1 (stereo not given)	TDP1 cell CPT inconclusive (no result: RORg inh, TDP1 inh, Gal4-VP16 FLuc)
CCC(CC)CN1C(Nc2ccccc2)=NC[C@@H]1C	TDP1 cell noCPT inconclusive, TDP1 cell CPT inconclusive (no result: TDP1 inh)
Cc1cc(C)c(C(=O)Nc2ccccc2)c(SCC(=O)Nc2ccc(Br)cc2C)n1	TDP1 cell noCPT 23.1µM, TDP1 cell CPT 16.4µM (no result: RORg inh, Gal4-VP16 FLuc)
CC1CN(CCOc2ccc(Cl)c(Cl)c2)CC(C)O1 (stereo not given)	TDP1 cell noCPT inconclusive, TDP1 cell CPT inconclusive (no result: TDP1 inh)
Cc1ccc(/C=N/Nc2cc(C)nc(N3CCOCC3)n2)cc1	TDP1 cell noCPT inconclusive
O=C(NC(=S)Nc1ccccc1N1CCOCC1)c1ccc(-c2cc(Cl)ccc2Cl)o1	TDP1 cell noCPT 23µM, RORg inh 0.89µM, TDP1 cell CPT inconclusive, Gal4-VP16 FLuc 2.5µM
Cc1onc(-c2ccccc2Cl)c1C(=O)NC(=S)Nc1ccccc1F	RORg inh 5µM, Gal4-VP16 FLuc inconclusive
CCn1c(COc2ccc(C)cc2)nnc1SCC(=O)NCc1ccco1	none
C/C(=N\Nc1nc(C(=O)O)cs1)c1ccccc1	RORg inh 0.63µM, Gal4-VP16 FLuc 5µM
COc1ccccc1NS(=O)(=O)c1cc(NC(=O)C2CCCC2)ccc1N1CCOCC1	TDP1 cell noCPT inconclusive, TDP1 cell CPT 14.6µM
COc1ccc2c(C)cc(SCC(=O)Nc3nsc(-c4ccc(C)cc4)n3)nc2c1	none
CCOC(=O)c1c(NC(=O)c2ccc(S(=O)(=O)N3CCC(C)CC3)cc2)sc2c1CCN(C(C)C)C2	TDP1 cell noCPT 15µM, TDP1 cell CPT 23µM (no result: RORg inh, Gal4-VP16 FLuc)
O=c1c(Cc2ccc(F)cc2)c(O)ccn1Cc1ccco1	none
CCOc1ccccc1C1CC(=O)NC(C)=C1C(=O)OCc1ccc(C)cc1 (stereo not given)	TDP1 cell noCPT 16µM, TDP1 cell CPT inconclusive (no result: RORg inh, Gal4-VP16 FLuc)
Cc1ccc(N2CC(C(=O)Nc3nnc(SCC(=O)NCC4CCCO4)s3)CC2=O)cc1C (stereo not given)	none
O=S(=O)(c1ccc(-c2cnc(C3CC3)o2)cc1)N1CCN(c2cccc(Cl)c2)CC1	TDP1 cell noCPT 3.26µM, TDP1 cell CPT 4.11µM (no result: RORg inh, Gal4-VP16 FLuc)
O=C(NCc1ccc(F)cc1)Nc1ccccc1	none
Cc1ccc(Nc2c(-c3cccnc3)nc3ccc(Br)cn23)cc1	TDP1 cell noCPT inconclusive, TDP1 cell CPT inconclusive
CC(C)NC(=O)CSCc1c(Cl)cccc1Cl	TDP1 cell noCPT 15µM, TDP1 cell CPT inconclusive
COc1ccc(CNC(=O)COC(=O)CCN2C(=O)C3CC=CCC3C2=O)cc1OC (stereo not given)	none (no result: RORg inh, Gal4-VP16 FLuc)
O=C1NC(=O)c2cc(Nc3ccccc3)c(Nc3ccccc3)cc21	TDP1 cell noCPT 12.6µM, TDP1 cell CPT inconclusive
O=C(COc1ccc([N+](=O)[O-])cc1)NNC(=O)Nc1ccccc1F	none
COc1cccc(NC(=O)N2CCC(C(=O)Nc3ccc(C)cc3C)CC2)c1	none
Cc1[nH]nc2c1C1(C(=O)N(Cc3ccc(Cl)cc3)c3ccccc31)C(C#N)=C(N)O2 (stereo not given)	TDP1 cell noCPT 26µM, RORg inh inconclusive, TDP1 cell CPT 23µM, Gal4-VP16 FLuc inconclusive
CSc1nc2nc3c(cc2c(=O)n1-c1ccccc1C)COC(C)(C)C3	none
CCO[C@H]1OC(C(=O)N2CCOCC2)=C[C@@H](c2ccc(C(F)(F)F)cc2)[C@@H]1CCCO	TDP1 cell noCPT inconclusive, TDP1 cell CPT 0.52µM
COc1ccc2c(c1)CCc1c(C(=O)Nc3ccn(Cc4ccc(C)cc4)n3)noc1-2	TDP1 cell noCPT inconclusive
Cc1cc(CNC(=O)c2ccc3c(c2)OCO3)c2ccccc2n1	TDP1 cell noCPT 4.6µM, TDP1 cell CPT 7.3µM
